Data published in PubChem BioAssay (Tox21).
Records with an inconclusive call do not appear. Active and inactive are the calls of the source. Unless noted, calls follow the shape of the dose curve; as a rule, active = well fitted curve in the direction sought with a large enough effect in the repeat runs; inconclusive = weak or mixed curves; inactive = no such curve, though single readings can be large; an effect the other way counts as inactive or inconclusive.

Legend:
[1] = qHTS assay to identify small molecule agonists of the vitamin D receptor (VDR) signaling pathway - cell viability counter screen (AID 743224); conditions: VDR-bla HEK293T viability, CellTiter-Glo luminescence, 16 h; series mostly up to 62.6 µM; also: % is scaled to controls: 0 for no effect and ±100 for the full control effect; nearly all actives have a fitted effect of over 50% in size
Outline: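 Viability is measured in the same wells as the VDR-bla reporter assay: after 16 h compound treatment and 2 h substrate loading, CellTiter-Glo is added and luminescence read 30 min later.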

[2] = qHTS assay to identify small molecule antagonists of the vitamin D receptor (VDR) signaling pathway - cell viability counter screen (AID 743225); conditions: VDR-bla HEK293T viability, CellTiter-Glo luminescence, 16 h; series mostly up to 61 µM; also: % is scaled to controls: 0 for no effect and ±100 for the full control effect; nearly all actives have a fitted effect of over 50% in size
Outline: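 Compounds were pinned onto VDR-bla HEK 293T cells together with 1-alpha,25-dihydroxyvitamin D3 at 3 nM final. After 16 h at 37C and 5% CO2 plus the reporter readout, cell viability was measured by CellTiter-Glo luminescence (30 min, room temperature).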

[3] = qHTS assay to identify small molecule agonists of the NFkB signaling pathway (AID 1159509; active = well fitted curve in the direction sought with a large enough effect in the signal ratio in the repeat runs, not every such curve was filed as active; the % refers to the signal ratio; also: % is scaled to controls: 0 for no effect and ±100 for the full control effect); conditions: NFkB-bla ME-180 cells, beta-lactamase FRET ratio, 5 h; series mostly up to 61 µM
Outline: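 After overnight attachment, reporter cells received test compounds, DMSO or positive controls and were incubated 5 hr at 37 C. FRET substrate was then added for 1.5 hr at room temperature before dual-emission fluorescence reading.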

[4] = qHTS assay to identify small molecule agonists of the NFkB signaling pathway - cell viability counter screen (AID 1159515; calls by dose curve; also: % is scaled to controls: 0 for no effect and ±100 for the full control effect; nearly all actives have a fitted effect of over 55% in size); conditions: NFkB-bla ME-180 viability, CellTiter-Glo luminescence, 5 h; series mostly up to 61 µM
Outline: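 Multiplexed viability readout: after the 5 hr compound exposure and 1.5 hr FRET substrate step, CellTiter-Glo reagent went into the same NFkB-bla ME-180 wells; ATP luminescence was measured after 30 min at room temperature.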

[5] = qHTS assay to identify small molecule agonists of the endoplasmic reticulum stress response signaling pathway (AID 1159516; active = well fitted activation curve with a large enough effect in the signal ratio in the repeat runs, not every such curve was filed as active; the % refers to the signal ratio; also: % is scaled to controls: 0 for no effect and ±100 for the full control effect); conditions: ESRE-bla HeLa, ER stress beta-lactamase reporter, 5 h; series mostly up to 61 µM
Outline: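 Tox21 10K library screened in quantitative HTS format on ESRE-bla HeLa cells, a beta-lactamase reporter under ER stress response element control; 5 hr treatment, FRET read.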

[6] = qHTS assay to identify small molecule agonists of the endoplasmic reticulum stress response signaling pathway - cell viability counter screen (AID 1159517; calls by dose curve; also: % is scaled to controls: 0 for no effect and ±100 for the full control effect; nearly all actives have a fitted effect of over 50% in size); conditions: ESRE-bla HeLa viability, CellTiter-Glo luminescence, 5 h; series mostly up to 61 µM
Outline: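 Cells, HeLa ESRE-bla; density, 1,500/well; dosing, 5 hr at 37 C, 5% CO2; readout, CellTiter-Glo luminescence after 30 min RT.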

[7] = qHTS assay to identify small molecule antagonists of the retinoid-related orphan receptor gamma (ROR-gamma) signaling pathway - cell viability counter screen (AID 1159520); conditions: Tet-on RORgamma CHO cells viability, ATP luminescence, 16 h; series mostly up to 92.4 µM; also: % is scaled to controls: 0 for no effect and ±100 for the full control effect; nearly all actives have a fitted effect of over 50% in size
Outline: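 Cytotoxicity was read from cellular ATP (CellTiter-Glo luminescence) after 16 hr at 37 C with 1 uM doxycycline induction. The inducer was added 2 hr after compound transfer to Tet-on ROR gamma CHO cells.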

[8] = target: Nuclear receptor ROR-gamma (Homo sapiens) (UniProt P51449); assay: qHTS assay to identify small molecule antagonists of the retinoid-related orphan receptor gamma (ROR-gamma) signaling pathway (AID 1159521); conditions: Tet-on RORgamma CHO cells, RORE-luciferase, 16 h; series mostly up to 92.4 µM
Outline: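 Test compounds were applied to Tet-on RORγ CHO cells 2 h ahead of doxycycline hyclate (1 uM final). Luciferase reporter activity was quantified by luminescence after 16 h at 37 C and 5% CO2.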

[9] = qHTS assay to identify small molecule agonists of the AP-1 signaling pathway - cell viability counter screen (AID 1159525; calls by dose curve; also: nearly all actives have a fitted effect of over 55% in size); conditions: ME-180 AP-1-bla cells viability, ATP luminescence, 5 h; series mostly up to 76.8 µM
Outline: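 Luminescent ATP readout (Cell Titer Glo, 30 min RT), normalised to DMSO and tetra n-octyl ammonium bromide controls. Cells were ME-180 AP-1-bla in 0.5% dialyzed FBS Opti-MEM, with a 5 h, 37 °C compound exposure.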

[10] = qHTS assay to identify small molecule agonists of the AP-1 signaling pathway (AID 1159526; calls by dose curve; also: % is scaled to controls: 0 for no effect and ±100 for the full control effect); conditions: ME-180 (cervical carcinoma) AP-1-bla reporter, beta-lactamase FRET ratio, 5 h; series mostly up to 76.8 µM
[11] = target: Retinoic acid receptor RXR-alpha (Homo sapiens) (UniProt P19793); assay: qHTS assay to identify small molecule agonists of the RXR signaling pathway (AID 1159527; calls by dose curve; also: % is scaled to controls: 0 for no effect and ±100 for the full control effect; nearly all actives have a fitted effect of over 35% in size); conditions: HEK293T RXRa-UAS-bla, beta-lactamase ratio, 16 h; series mostly up to 76.8 µM
Outline: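 Using 9-cis retinoic acid as the reference agonist, chemicals were tested in HEK 293T cells […] for 16 hr; substrate loading lasted 2 hr at room temperature.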

[12] = qHTS assay to identify small molecule agonists of the RXR signaling pathway - cell viability counter screen (AID 1159529); conditions: RXR-alpha-bla HEK293T viability, CellTiter-Glo, 16 h; series mostly up to 76.8 µM
Outline: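 Compounds dissolved in DMSO were pinned onto HEK 293T cells carrying a beta-lactamase reporter under RXR-alpha control and incubated 16 hr. Cytotoxicity was then quantified by CellTiter-Glo luminescence.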

[13] = qHTS assay to identify small molecule antagonists of the retinoid acid receptor (RAR) signaling pathway - cell viability counter screen (AID 1159551); conditions: C3RL4 cells viability, ATP luminescence (CellTiter-Glo), 6 h; series mostly up to 92.4 µM; also: % is scaled to controls: 0 for no effect and ±100 for the full control effect; nearly all actives have a fitted effect of over 35% in size
Outline: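 Cytotoxicity counter screen in C3RL4 cells: 6 h compound exposure with 1 uM retinol (final), viability from cellular ATP by luminescence.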

[14] = qHTS assay to identify small molecule antagonists of the retinoic acid receptor (RAR) signaling pathway (AID 1159552); conditions: C3RL4 RARE luciferase reporter, retinol-stimulated, 6 h; series mostly up to 92.4 µM
Outline: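 Test chemicals and DMSO controls were pin-transferred onto C3RL4 cells a day after seeding; retinol (1 uM final) followed at once. Luminescent reporter output was quantified after 6 hr of co-incubation and 30 min with detection reagent.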

[15] = qHTS assay to identify small molecule agonists of the retinoic acid receptor (RAR) signaling pathway (AID 1159553); conditions: C3RL4 RARE luciferase reporter, agonist, 6 h; series mostly up to 73.3 µM; also: % is scaled to controls: 0 for no effect and ±100 for the full control effect
Outline: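 Agonist activity was scored in C3RL4 cells bearing a retinoic acid response element luciferase construct. Cells were treated with compounds for 6 hr at 37 C, and luciferase signal was measured as luminescence.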

[16] = qHTS assay to identify small molecule antagonists of the estrogen related receptor (ERR) signaling pathway from Tox21 library - cell viability counter screen (AID 1224834); conditions: ERR reporter cells viability, CellTiter-Fluor, 17.5 h; series mostly up to 92.4 µM; also: % is scaled to controls: 0 for no effect and ±100 for the full control effect; nearly all actives have a fitted effect of over 30% in size
Outline: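 Cytotoxicity of test substances is gauged in the same ERR cells used for the antagonist screen, after 17.5 h of compound treatment at 37 C, by CellTiter-Fluor fluorescence measured after 30 min.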

[17] = target: Luciferin 4-monooxygenase (Photinus pyralis) (UniProt P08659); assay: qHTS assay to identify small molecule inhibitors of firefly luciferase (AID 1224835); also: % is scaled to controls: 0 for no effect and ±100 for the full control effect; nearly all actives have a fitted effect of over 25% in size; conditions: purified P. pyralis luciferase, luminescence inhibition; series mostly up to 115 µM
Outline: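 Inhibition of purified Photinus luciferase is measured by luminescence. Substrate levels (D-luciferin, ATP) sit at their KM values. Each compound is tested in a concentration series.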

[18] = qHTS assay to identify small molecule agonists of the constitutive androstane receptor (CAR) signaling pathway - cell viability counter screen (AID 1224836); conditions: HepG2-CYP2B6-hCAR viability, CellTiter-Fluor, 23 h, PK11195 added to every well; series mostly up to 92.4 µM; also: % is scaled to controls: 0 for no effect and ±100 for the full control effect; nearly all actives have a fitted effect of over 45% in size
Outline: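 23 h treatment, 37 C, 5% CO2. Cell line: HepG2 stably expressing hCAR with a CYP2B6-2.2kb construct. Co-treatment: PK11195, 0.75 uM final. Read-out: CellTiter-Fluor fluorescence intensity.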

[19] = qHTS assay to identify small molecule antagonists of the constitutive androstane receptor (CAR) signaling pathway - cell viability counter screen (AID 1224837); conditions: HepG2-CYP2B6-hCAR viability, CellTiter-Fluor, 23 h, co-treated with 50 nM CITCO; series mostly up to 92.4 µM; also: % is scaled to controls: 0 for no effect and ±100 for the full control effect; nearly all actives have a fitted effect of over 45% in size
Outline: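 Multiplexed cytotoxicity read-out for the CAR antagonist screen: double-stable HepG2-CYP2B6-hCAR cells co-treated with 50 nM CITCO (final) and compound over 15 concentrations, incubated 23 hr, then assessed by CellTiter-Fluor fluorescence.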

[20] = target: Nuclear receptor subfamily 1 group I member 3 (Homo sapiens) (UniProt Q14994); assay: qHTS assay to identify small molecule antagonists of the constitutive androstane receptor (CAR) signaling pathway (AID 1224838); conditions: HepG2-CYP2B6-hCAR luciferase, CITCO-stimulated, 24 h; series mostly up to 92.4 µM; also: % is scaled to controls: 0 for no effect and ±100 for the full control effect; nearly all actives have a fitted effect of over 40% in size
Outline: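 Compounds were titrated across 15 concentrations onto HepG2 cells double-stably expressing hCAR and a CYP2B6-2.2kb reporter, together with 50 nM CITCO (final). After 24 h at 37 C, luciferase activity was measured by luminescence.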

Chain of Nuclear receptor subfamily 1 group I member 3 (Homo sapiens) (Q14994 whole entry, looked up): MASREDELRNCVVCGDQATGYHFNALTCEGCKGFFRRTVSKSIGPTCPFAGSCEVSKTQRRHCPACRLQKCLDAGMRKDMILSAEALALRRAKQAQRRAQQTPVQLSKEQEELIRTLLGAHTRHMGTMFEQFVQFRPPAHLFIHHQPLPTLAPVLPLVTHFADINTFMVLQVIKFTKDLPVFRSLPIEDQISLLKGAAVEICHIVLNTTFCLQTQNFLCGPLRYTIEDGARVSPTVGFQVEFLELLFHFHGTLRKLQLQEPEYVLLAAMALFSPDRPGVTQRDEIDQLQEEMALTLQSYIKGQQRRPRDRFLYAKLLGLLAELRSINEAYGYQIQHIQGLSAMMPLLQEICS
Chain of Luciferin 4-monooxygenase (Photinus pyralis) (P08659 whole entry, looked up): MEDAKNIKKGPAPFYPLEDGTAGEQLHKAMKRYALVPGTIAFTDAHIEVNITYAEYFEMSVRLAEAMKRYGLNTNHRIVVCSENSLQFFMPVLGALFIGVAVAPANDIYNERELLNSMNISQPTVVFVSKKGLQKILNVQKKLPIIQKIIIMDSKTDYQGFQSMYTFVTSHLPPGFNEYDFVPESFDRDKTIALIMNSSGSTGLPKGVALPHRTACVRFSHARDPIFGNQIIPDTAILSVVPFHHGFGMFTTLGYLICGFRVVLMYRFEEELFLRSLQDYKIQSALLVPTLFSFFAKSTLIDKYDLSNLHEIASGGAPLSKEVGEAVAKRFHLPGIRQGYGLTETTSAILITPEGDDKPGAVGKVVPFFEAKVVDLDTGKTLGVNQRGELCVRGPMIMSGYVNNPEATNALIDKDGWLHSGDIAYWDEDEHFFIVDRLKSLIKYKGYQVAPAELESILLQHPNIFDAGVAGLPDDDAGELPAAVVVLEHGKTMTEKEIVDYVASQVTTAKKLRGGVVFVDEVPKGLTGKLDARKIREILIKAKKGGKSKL
Chain of Retinoic acid receptor RXR-alpha (Homo sapiens) (P19793 whole entry, looked up): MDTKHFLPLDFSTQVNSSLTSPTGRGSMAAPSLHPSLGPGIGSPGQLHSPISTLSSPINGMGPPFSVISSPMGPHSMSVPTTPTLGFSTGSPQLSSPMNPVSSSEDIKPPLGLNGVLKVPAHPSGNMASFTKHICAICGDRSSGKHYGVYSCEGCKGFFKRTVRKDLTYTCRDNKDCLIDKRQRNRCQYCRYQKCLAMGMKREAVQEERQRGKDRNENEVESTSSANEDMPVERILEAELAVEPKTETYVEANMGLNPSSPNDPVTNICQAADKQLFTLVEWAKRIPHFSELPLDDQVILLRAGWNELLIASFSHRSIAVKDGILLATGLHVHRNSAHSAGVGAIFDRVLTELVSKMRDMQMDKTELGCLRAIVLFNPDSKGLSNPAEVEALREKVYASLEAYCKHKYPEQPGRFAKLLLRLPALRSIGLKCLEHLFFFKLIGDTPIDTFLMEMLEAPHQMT

CC1(C)CC(OC(=O)CCCCCCCCC(=O)OC2CC(C)(C)NC(C)(C)C2)CC(C)(C)N1
inactive: outcome [1] | outcome [2] | outcome [3] | outcome [4] | outcome [5] | outcome [6] | activity, negative = cytotoxicity [7] 1.22% [at 19 µM] | activity change, negative = inhibition [8] 5.06% [at 19 µM] | viability change, negative = cytotoxic [9] -4.65% [at 15.8 µM] | activation [10] 13.3% [at 15.8 µM] | activation [11] -1.61% [at 15.8 µM] | activity change, negative = cytotoxicity [12] -17.6% [at 15.8 µM] | activity change, negative = cytotoxicity [13] -0.597% [at 19 µM] | activity, negative = inhibition [14] 10.8% [at 19 µM] | Potency [15] | viability change, negative = cytotoxic [16] -0.749% [at 19 µM] | activity change, negative = inhibition [17] 0.839% [at 23.6 µM] | viability change, negative = cytotoxic [18] -0.169% [at 19 µM] | activity change, negative = cytotoxicity [19] -3.96% [at 19 µM] | activity, negative = inhibition [20] 7.36% [at 19 µM]

O=C(O)CSCC(=O)NC1CCSC1=O (configuration not stated)
inactive: outcome [1] | outcome [2] | outcome [3] | outcome [4] | outcome [5] | outcome [6] | outcome [7] | outcome [8] | outcome [9] | outcome [10] | Potency [11] | outcome [12] | outcome [13] | outcome [14] | Potency [15] | Potency [17] | outcome [18] | outcome [19] | Potency [20]

CCC(=O)c1c(O)cc(O)cc1O
inactive: outcome [1] | outcome [2] | outcome [3] | outcome [4] | outcome [5] | outcome [6] | outcome [7] | outcome [8] | outcome [9] | outcome [10] | Potency [11] | outcome [12] | outcome [13] | outcome [14] | Potency [15] | outcome [16] | Potency [17] | outcome [18] | outcome [19] | Potency [20]

CC1=C(O)C(=O)C(C)O1 (configuration not stated)
inactive: outcome [1] | outcome [2] | outcome [3] | outcome [4] | outcome [5] | outcome [6] | outcome [7] | outcome [8] | outcome [9] | outcome [10] | Potency [11] | outcome [12] | outcome [13] | outcome [14] | Potency [15] | outcome [16] | Potency [17] | outcome [18] | outcome [19] | Potency [20]

CC(C)NCC(O)c1ccc2ccccc2c1 (configuration not stated)
inactive: outcome [1] | outcome [2] | outcome [3] | outcome [4] | outcome [5] | outcome [6] | outcome [7] | outcome [8] | outcome [9] | outcome [10] | Potency [11] | outcome [12] | outcome [13] | outcome [14] | Potency [15] | outcome [16] | Potency [17] | outcome [18] | outcome [19] | Potency [20]

C=CC/C=C/C
inactive: outcome [1] | outcome [3] | outcome [4] | outcome [5] | outcome [6] | outcome [7] | outcome [8] | outcome [9] | outcome [10] | Potency [11] | outcome [12] | outcome [13] | outcome [14] | Potency [15] | outcome [16] | Potency [17] | outcome [18] | outcome [19]

CCCCOCC(C)O (configuration not stated)
inactive: outcome [1] | outcome [2] | outcome [3] | outcome [4] | outcome [5] | outcome [6] | outcome [7] | outcome [8] | outcome [9] | outcome [10] | Potency [11] | outcome [12] | outcome [13] | outcome [14] | Potency [15] | outcome [16] | Potency [17] | outcome [18] | outcome [19] | Potency [20]
